Test results taken from PubChem BioAssay (Tox21).
Inconclusive results are not listed. Unmarked numbers belong to inactive results. The call rests on the fitted dose curve; in most records, active means well fitted activation curve with a large enough effect in the signal ratio in the repeat runs (not every such curve was filed as active); inconclusive means weak or mixed curves, or effect the other way; inactive means flat fitted curve, though single readings scatter; the % refers to the signal ratio.

target: Bile acid receptor (Homo sapiens) (UniProt Q96RI1); assay: qHTS assay to identify small molecule agonists of the farnesoid-X-receptor (FXR) signaling pathway (AID 743220); details: HEK293T FXR-UAS-bla, beta-lactamase FRET ratio, 16 h; series mostly up to 62.6 µM; activation: at the top concentration
Sequence (Q96RI1 whole entry, looked up): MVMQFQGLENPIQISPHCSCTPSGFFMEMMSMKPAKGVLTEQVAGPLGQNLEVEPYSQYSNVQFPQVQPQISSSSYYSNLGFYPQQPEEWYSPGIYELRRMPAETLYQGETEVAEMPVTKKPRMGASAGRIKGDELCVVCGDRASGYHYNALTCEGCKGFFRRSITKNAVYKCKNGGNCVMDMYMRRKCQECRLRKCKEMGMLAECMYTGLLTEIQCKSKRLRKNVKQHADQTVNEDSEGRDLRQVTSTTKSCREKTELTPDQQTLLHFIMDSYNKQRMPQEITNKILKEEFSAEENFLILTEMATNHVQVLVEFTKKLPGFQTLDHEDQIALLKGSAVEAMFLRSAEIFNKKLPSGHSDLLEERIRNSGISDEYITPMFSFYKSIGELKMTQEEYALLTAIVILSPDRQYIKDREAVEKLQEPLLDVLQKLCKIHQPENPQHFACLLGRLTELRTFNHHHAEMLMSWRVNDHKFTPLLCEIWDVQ
Source text: National Center for Advancing Translational Sciences [NCATS]
NIH Chemical Genomics Center [NCGC]
U.S. Environmental Protection Agency [EPA]
National Institutes of Environmental Health Sciences [NIEHS]
National Toxicology Program [NTP]
U.S. Food and Drug Administration [FDA]
The farnesoid-X-receptor (FXR), a nuclear hormone receptor, is highly expressed in liver, intestine, kidney and adrenal cortex. Natural ligands of FXR are the bile acids (Cholic acid, Chenodeoxy cholic acid etc). FXR is an important regulator of diverse metabolic pathways, including the bile acid homeostasis, lipid and glucose metabolisms. FXR regulates the expression of target genes by binding either as a monomer or as a heterodimer with the retinoid X receptor (RXR). Numerous studies have reported that FXR exerts protective function during cholestasis, diabetes, liver regeneration, and cancer. To identify compounds that activate FXR signaling, GeneBLAzer FXR-UAS-bla HEK 293T cell line (Invitrogen, Carlsbad, CA) containing a beta-lactamase reporter gene under the control of a UAS response element was used to screen the Tox21 10K compound library.
Tox21 Assay Protocol Summary:
FXR-bla cells were dispensed at 5000 cells/5uL/well in 1536-well black wall/clear bottom plates using a Multidrop Combi (Thermo Fisher Scientific, Waltham, MA) dispenser. After the assay plates were incubated at 37C and 5% CO2 for 5 h, 23 nL of compounds dissolved in DMSO, positive controls or DMSO only was transferred to the assay plate by a Pintool station (Kalypsys, San Diego, CA). The assay plates were incubated at 37C for 16 h. After 1 uL of LiveBLAzerTM B/G FRET substrate was added using a Bioraptr Flying Reagent Dispenser (FRD) workstation (Beckman Coulter, Indianapolis, IN), the plates were incubated at room temperature for 2 h, and fluorescence intensity was measured by an Envision plate reader (PerkinElmer, Shelton, CT).
On the % scale 0 is the no-effect control and ±100 the full control effect.

Compound	activation
O=[N+]([O-])c1ccc(Oc2ccc([N+](=O)[O-])cc2)cc1	-1.22% [at 81.1 µM]
CO[Si](CCCNCCC[Si](OC)(OC)OC)(OC)OC	-1.22%
CCCCNc1ccccc1	-0.826%
Nc1ccn(C2CO[C@H](CO)O2)c(=O)n1 (stereo not given in full)	0.484%
CC(C)(C)N(CCO)CCO	-4.88% [at 81.1 µM]
COc1cc(O)cc(O)c1	0.171%
N#CC1(O)CCCCC1	-0.873% [at 81.1 µM]
CC(CCO)CCCC(C)(C)O (stereo not given)	-0.798%
CC(=O)N[C@@H](CCC(N)=O)C(=O)O	-0.937%
C(=C(c1ccccc1)c1ccccc1)c1ccccc1	1.61%
Cc1ncc(CSSCc2cnc(C)c(O)c2CO)c(CO)c1O	-0.69%
CC1CCN(CCCC(=O)c2ccc(F)cc2)CC1	-1.57%
CCC(C)OC(=O)N1CCCCC1CCO (stereo not given)	-1.7%
NC1CCN(c2cccc(Cl)n2)CC1	-0.452%
Cc1ccc(Nc2ccc(O)c3c2C(=O)c2ccccc2C3=O)cc1	-0.0124%
c1ccc(SCCSc2ccccc2)cc1	0.096%
CCCC(=O)O[C@]1(C(=O)CCl)[C@@H](C)C[C@H]2[C@@H]3CCC4=CC(=O)C=C[C@]4(C)[C@@]3(F)C(=O)C[C@@]21C	1.16%
O=C(O)/C=C/c1ccc(Cn2ccnc2)cc1	0.305%
CCCCCCOC(=O)c1ccccc1O	0.783%
CN1[C@@H]2CC[C@H]1CC(NC(=O)n1c(=O)[nH]c3ccccc31)C2 (stereo not given in full)	-4.47%

Compound	activation
CN(C)CCn1nnnc1SCC1=C(C(=O)O)N2C(=O)[C@@H](NC(=O)Cc3csc(N)n3)[C@H]2SC1	-0.122%
CC(C)(C)C(=O)/C=C/c1ccc(Cl)cc1	0.775%
Cc1ccccc1Br	0.407%
CCC(C)(C)C1CCC(OC)CC1 (stereo not given)	0.248%
COC(C(=O)O)c1ccccc1 (stereo not given)	-0.413%
COC(=O)CCCCCCCCC(=O)OC	-0.771% [at 81.1 µM]
NC(N)=NS(=O)(=O)c1ccc(N)cc1	-1.63%
CCCCCCC(CCCCCCCCCCC(=O)OCC(COC(C)=O)OC(C)=O)OC(C)=O (stereo not given)	0.373%
C1COCCO1	-1.16% [at 81.1 µM]
CCN1CCCC(OC(=O)C(c2ccccc2)c2ccccc2)C1 (stereo not given)	3.86%
O=[N+]([O-])c1ccc(CCO)cc1	-0.0412%
C=CCSCC1Nc2cc(Cl)c(S(N)(=O)=O)cc2S(=O)(=O)N1 (stereo not given)	-0.148%
NC(=O)Nc1nc2ccccc2[nH]1	0.974%
O=C(O)c1ccccc1S	4.11%
Cc1cc(C)cc(OCC2CNC(=O)O2)c1 (stereo not given)	-0.847%
OCCN1C[C@H](O)[C@@H](O)[C@H](O)[C@H]1CO	0.791%
Nc1cc(N)cc(C(=O)O)c1	-2.86%
CC(C)COC(=O)C(C)C	1.89%
NC(=O)CCCCC1CCSS1 (stereo not given)	-0.88%
C=CCn1c(=O)n([C@@H]2O[C@H](CO)[C@@H](O)[C@H]2O)c2nc(N)[nH]c(=O)c21	-0.457%
